Screens from PubChem BioAssay.
DT40 TDP1 CPT – qHTS for Inhibitors of human tyrosyl-DNA phosphodiesterase 1 (TDP1): qHTS in cells in presence of CPT; Potency, µM (titrated, usually from 46.2 µM), most hits filed as inhibitors; AID 686979, 2013; 420,000 tested, 12% active; chicken DT40 Tdp1-/-;hTDP1 cells + 20 nM CPT, ATP luminescence, 48 h; also: nearly all actives have a fitted effect of over 55% in size
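Chicken DT40 Tdp1-/- cells stably complemented with human TDP1 were seeded at 400 cells/well in medium containing 20 nM camptothecin, exposed to pin-transferred compounds, and grown at 37 °C for at least 48 hr. Viability was read as ATP luminescence.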
TDP1 cell noCPT – qHTS for Inhibitors of human tyrosyl-DNA phosphodiesterase 1 (TDP1): qHTS in cells in absence of CPT; 420,000 tested, 15% active; AID 686978, 2013; DT40 Tdp1-/- hTDP1 cells, no CPT, ATP luminescence, 48 h; Potency, µM (doses to about 46.2 µM), most hits filed as inhibitors; also: nearly all actives have a fitted effect of over 55% in size
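Growth kinetics read by CellTiter-Glo luminescence after ≥48 hr at 37 °C. Cells: DT40 Tdp1-/- stably carrying human TDP1, 400 per well, compound exposure in the absence of CPT (DMSO vehicle).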
KB-3-1 cytotox – qHTS assay for MDR1-selective chemotherapeutics: Primary screen using the parental adenocarcinoma cell KB-3-1. KB-3-1 viability, CellTiter-Glo ATP luminescence, 72 h. Potency, µM (doses to about 46.1 µM), actives largely listed as cytotoxic. 400,000 tested, 1.4% active. AID 1347075, 2019; also: nearly all actives have a fitted effect of over 60% in size
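Here the drug-naive KB-3-1 line serves as comparator for MDR sub-line selectivity; cells received compound titrations, 72 h at 37 °C, then CellTiter-Glo readout.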
HT1080NT lethal – qHTS for induction of synthetic lethality in tumor cells producing 2HG: qHTS for the HT-1080-NT fibrosarcoma cell line. Potency, µM (highest dose often 46.1 µM), most hits filed as cytotoxic. AID 686970, 2013. 360,000 tested, 1.6% active. HT-1080-NT fibrosarcoma viability, CellTiter-Glo ATP luminescence, 48 h;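 also: NT is the 2HG producing partner of a matched IDH1 knockdown line; nearly all actives have a fitted effect of over 55% in size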
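Compounds were tested in concentration-response format on HT-1080-NT cells for 48 hours at 37 degrees C. Cell viability came from CellTiter-Glo luminescence; curves were classified by r2, response magnitude and activity.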
KB-V1 cytotox – qHTS assay for MDR1-selective chemotherapeutics: Primary screen using the drug-selected MDR subline cells KB-V1; KB-V1 MDR cells viability, CellTiter-Glo, 72 h; Potency, µM (top dose mostly 46.1 µM), hits mostly cytotoxic; 400,000 tested, 3.4% active; also: nearly all actives have a fitted effect of over 60% in size
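Readout: CellTiter-Glo luminescence, 10 min after addition. Cells: KB-V1 MDR subline, 72 h at 37 degrees C with compound. Analysis: corrected, normalized data fitted to concentration-effect curves.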
HT1080 IDH1KD tx – qHTS for induction of synthetic lethality in tumor cells producing 2HG: qHTS for the HT-1080-IDH1KD cell line; 360,000 tested, 2% active; Potency, µM (top dose mostly 46.1 µM), actives largely listed as cytotoxic; HT-1080 IDH1 knockdown viability, ATP luminescence, 48 h; AID 686971, 2013
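In this qHTS, HT-1080 cells depleted of IDH1 are exposed for 48 h at 37 °C to compound titrations. Toxicity is scored from CellTiter-Glo luminescence, with DMSO as full viability and medium alone as none.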
A number is an active result; - = inactive; ? = inconclusive; . = no result shown; [ ] = dose if it differs, or a comment. The list is not random: actives were taken first. Their share in the collection is about 19%. Calls follow the shape of the dose curve; as a rule, active = well fitted curve in the direction sought with a large enough effect; inconclusive = small, poorly fitted or top-dose-only effect, or another doubt; inactive = no such curve, though single readings can be large; an effect the other way counts as inactive or inconclusive.

SMILES	DT40 TDP1 CPT	TDP1 cell noCPT	KB-3-1 cytotox	HT1080NT lethal	KB-V1 cytotox	HT1080 IDH1KD tx
FC(F)(F)c1cccc(Sc2nc(-c3ccccc3)nnc2C(F)(F)F)c1	8.2µM	12µM	21µM	?	?	?
Cc1ccc(CNc2ncc(-c3ccc4c(c3)OCO4)n2C)cc1	?	21µM	-	-	-	-
c1coc(CNc2ncnc3sc4c(c23)CCCCC4)c1	?	?	-	-	?	-
COc1cccc(C(=O)Nc2cc3c(cc2Cl)OCCCO3)c1	-	-	-	-	23.1µM	-
COc1cccc(C(=O)Nc2ccccc2-c2nnc(-c3cccc(OC)c3)o2)c1	9.2µM	12µM	-	.	-	.
CNCCCCc1cnc(C)c2[nH]c3ccccc3c12	-[9.04 µM]	-[9.04 µM]	.	.	.	.
Cc1ccc(NC(=O)Cn2cccc2)cc1C	-	-	-	-	-	-
O=[N+]([O-])c1ccc(/C=N/n2c(C3CCCCC3)n[nH]c2=S)cc1	?	16µM	-	-	-	-
COc1ccc(OC)c(CNC(=O)C2CCN(S(=O)(=O)c3ccc4[nH]c(=O)oc4c3)CC2)c1	-	-	-	.	-	.
Cc1ccccc1NS(=O)(=O)c1ccc(OCC(=O)NCc2ccccn2)cc1	-	-	-	-	-	-
CC(C)Oc1ccc(S(=O)(=O)N2CCOCC2)cc1NC(=O)Cc1cccs1	-	?	-	-	-	-
CCc1nc2c(cnn2-c2ccc(Cl)cc2)c(=O)n1-c1ccc(OC)cc1	?	?	?	?	-	?
CCn1c(=O)cc(SCC(=O)N2CCN(c3ccccc3OC)CC2)c2ccccc21	18µM	?	-	-	8.2µM	?
O=C(CCCSc1nc2ccccc2[nH]1)NCc1ccc(Cl)cc1	?	?	-	-	-	-
COc1cccc(NC(=O)c2cccc(C(=O)Nc3cccc(OC)c3)n2)c1	-	-	-	-	-	-
CCCS(=O)(=O)NCCc1sc2nc(-c3ccc(Cl)cc3)nn2c1C	5.17µM	8.2µM	.	.	.	.
COc1ccccc1CCC(=O)Nc1ccc2c(c1)c(=O)n(C)n2Cc1cccc(C(F)(F)F)c1	23.1µM	?	?	-	?	-
COc1ccc(CCNC(=O)C2CC3Cn4c(nc5ccccc54)C3N2Cc2ccccc2)cc1 (stereo not given)	?	18µM	-	-	-	-
O=C(COC(=O)c1c2c(nc3ccccc13)/C(=C\c1cccs1)CCC2)Nc1ccccc1	21µM	9.2µM	12µM	-	2.3µM	-
Cc1nc2cc(NC(=O)Nc3ccc(Br)cc3)ccc2o1	?	23µM	?	-	?	?
O=C1CNC(c2ccccc2)C(c2ccccc2)N1 (stereo not given)	-	-	-	-	-	-
CC(C)C(=O)NC(=S)Nc1ccc(S(=O)(=O)N2CCCC2)cc1	?	16µM	-	-	15µM	-
CC(=O)Nc1ccc(-n2cc3c(c2-c2ccc(C)cc2)c(=O)n(C)c(=O)n3C)cc1	?	?	-	.	-	.
Cc1sc2ncnc(NCC(c3ccccc3)N(C)C)c2c1C (stereo not given)	?	?	-	-	-	-
O=C(c1cc(-c2cccs2)nn1-c1ccccc1)N1CCN(S(=O)(=O)c2ccccc2)CC1	?	18µM	-	-	16µM	-
SMILES	DT40 TDP1 CPT	TDP1 cell noCPT	KB-3-1 cytotox	HT1080NT lethal	KB-V1 cytotox	HT1080 IDH1KD tx
CC(C)c1ccc(NC(=S)NN2C(C)CCCC2C)cc1 (stereo not given)	-	-	-	-	-	-
CC(=O)c1ccc2c(c1)Cc1cc(C(C)=O)ccc1-2	-	-	-	-	?	-
COc1ccc(Cl)cc1N(C(=O)c1ccco1)C(C(=O)NC1CCCC1)c1ccncc1 (stereo not given)	-	?	-	?	-	-
CSc1nc(N2CCOCC2)c2sccc2n1	-	?	-	-	-	-
O=C(COC(=O)c1cc([N+](=O)[O-])ccc1Cl)NC1CCCC1	-	-	?	-	-	-
Cc1c(C#N)c(N=CN(C)C)c(C(=O)c2ccc(Br)cc2)n1-c1ccccc1	-	-	-	-	-	-
COc1ccc(-c2cn3nc(N4CCCC(C(=O)Nc5ccc(C)c(C)c5)C4)sc3n2)cc1 (stereo not given)	?	11.6µM	-	.	-	.
Fc1ccccc1Cn1cc(C(=S)N2CCOCC2)c2ccccc21	?	16µM	-	-	?	-
Cc1ccc(Nc2cc(C)nc3nncn23)c(C)c1	?	?	-	.	-	.
CC[C@]12c3[nH]c4ccc(Cl)cc4c3CCN1C(=O)[C@@H](CC(=O)NC(C)(C)C)C[C@@H]2C(=O)N1CCN(C(=O)c2ccco2)CC1	15µM	18µM	-	-	-	-
COc1ccc(S(=O)(=O)Oc2ccc3cccc(N)c3c2)cc1	?	?	?	-	?	-
COc1ccc(/C=N/NC(=O)c2nc(-c3ccccc3)n(-c3ccccc3)n2)cc1OC	?	?	-	-	-	-
O=C(CSc1ccccc1)NCc1ccc2c(c1)CCN2C(=O)c1ccccc1	-	-	-	.	-	.
COc1ccc(Nc2ccc(S(=O)(=O)N3CCCCC3)cc2[N+](=O)[O-])cc1OC	?	21µM	?	-	-	-
Cc1nc2ccccc2n1CC(=O)NCc1ccccc1	9.2µM	12µM	?	-	6.5µM	-
COc1ccc(-c2c(C)c3ccc(O)c(CN4CCOCC4)c3oc2=O)cc1	16.4µM	23.1µM	-	.	-	.
COc1ccc(-c2nc(C#N)c(NCc3ccco3)o2)cc1	?	16.4µM	-	-	-	-
Cn1c(Cc2nc(-c3cnccn3)no2)nnc1SCC(=O)Nc1ccccc1	-	-	-	-	-	-
NC(=O)c1ccc(C(=O)N/N=C/c2cccc(Oc3ccccc3)c2)cc1	-	-	-	-	-	-
O=C(c1ccco1)N1CCN(C(=S)NCc2ccc(F)cc2)CC1	-	?	-	-	-	-
Cc1ccc(Cn2c(=O)c3c(nc4n3CCN4c3cc(C)cc(C)c3)n(C)c2=O)cc1	-	-	.	.	.	.
CC1CN(C(=O)/C=C/c2ccc(SC(F)F)cc2)CC(C)O1 (stereo not given)	?	13µM	-	-	-	-
Cn1c2ccccc2c2cnn(CC(=O)NCCCN3CCN(c4ccccc4F)CC3)c(=O)c21	?	15µM	-	-	-	-
COc1cc(C(C[N+](=O)[O-])c2c(C)[nH]c3ccccc23)ccc1O (stereo not given)	-	-	?	-	?	-
CC(Oc1ccccc1F)C(=O)Nc1ccc(-c2nc3ccccc3s2)cc1 (stereo not given)	-	-	-	.	-	.
